Rows were chosen to be rich in hits. Some 3.1% of all compounds tested hit in one or more screens of this group.
Peg3 promoter: Peg3 promoter-driven luciferase inhibitors, primary screen, cell-based, HeLa, luciferase luminescence; HeLa PEG-Prom luciferase reporter, overnight; inhibition, % at 20 µM; hit rate 1.7% among 360,000;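 active means inhibition of at least 50% at 20 µM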
ABHD5-PLIN5 inh: ABHD5-PLIN5 interaction inhibitors, primary screen, cell lysate, split luciferase complementation, luminescence | inhibition, % at 4 µM | Perilipin-5 (Homo sapiens) + 1-acylglycerol-3-phosphate O-acyltransferase ABHD5 (Homo … | AID 602281, 2012 | Split G. princeps luciferase complementation, 4 h | hit rate 0.78% among 360,000;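 active means inhibition above the mean inhibition across every tested compound plus 3 SD, cut at about 22% in these data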
Target sequence (Q00G26 whole entry, looked up): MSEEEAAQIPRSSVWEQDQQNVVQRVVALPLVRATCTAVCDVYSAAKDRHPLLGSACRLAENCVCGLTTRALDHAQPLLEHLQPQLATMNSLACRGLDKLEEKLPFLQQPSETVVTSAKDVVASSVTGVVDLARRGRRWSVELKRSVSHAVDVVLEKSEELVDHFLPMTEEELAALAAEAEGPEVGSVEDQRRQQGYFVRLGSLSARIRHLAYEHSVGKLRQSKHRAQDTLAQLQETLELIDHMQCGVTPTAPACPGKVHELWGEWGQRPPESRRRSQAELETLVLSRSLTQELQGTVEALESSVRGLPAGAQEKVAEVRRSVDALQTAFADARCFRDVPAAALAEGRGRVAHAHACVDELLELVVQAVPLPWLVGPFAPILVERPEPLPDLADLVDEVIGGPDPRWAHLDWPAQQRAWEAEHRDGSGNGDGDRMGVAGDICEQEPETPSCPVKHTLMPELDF
Target sequence (Q8WTS1 whole entry, looked up): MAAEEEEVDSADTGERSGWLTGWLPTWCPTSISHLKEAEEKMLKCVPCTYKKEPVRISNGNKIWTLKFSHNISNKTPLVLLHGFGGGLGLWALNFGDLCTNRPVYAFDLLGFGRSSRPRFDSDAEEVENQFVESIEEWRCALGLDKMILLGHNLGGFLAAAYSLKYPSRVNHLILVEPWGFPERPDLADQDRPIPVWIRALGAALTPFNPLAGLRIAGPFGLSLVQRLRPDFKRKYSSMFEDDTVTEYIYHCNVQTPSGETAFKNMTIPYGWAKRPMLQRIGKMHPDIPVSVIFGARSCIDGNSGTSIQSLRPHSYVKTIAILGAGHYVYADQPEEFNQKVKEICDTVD
CF NFkB block: inhibitors of PAF-induced NF-kB signaling, primary screen, cell-based, GFP fluorescence, uHTS; inhibition, % at 5 µM; hit rate 0.86% among 360,000; KKLEB NF-kB-GFP reporter, GFP fluorescence overnight;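 active means at least 50% inhibition at 5 µM, scaled per plate between neutral and stimulator controls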;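 further: PAF is a Pseudomonas aeruginosa culture filtrate used as stimulus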
MITF TRPM1 inh: inhibitors of MITF-dependent TRPM1 promoter reporter, primary screen, cell-based, SK-MEL-5, single point, luciferase; hit rate 0.83% among 330,000; SK-MEL-5 TRPM1 promoter luciferase, 24 h; inhibition, % at 12.5 µM;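 active means mean inhibition across replicates of 60% or more, whatever share of single replicates reaches that level; inconclusive means some that reach 60%, reason not given; inactive means mean inhibition across replicates below 60%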
KKLEB tox: cytotoxicity in KKLEB CF airway cells, primary screen, cytotoxicity control for CF NF-kB inhibitor project, cell-based, uHTS, fluorescence assay plates. KKLEB CF airway cells viability, ATPlite luminescence, overnight; stronger effect = lower value; cells stimulated with P. aeruginosa culture filtrate. activity change (cytotoxicity), % at 5 µM. hit rate 0.36% among 360,000. AID 602141, 2011;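 active means corrected activity change at or below -50% at 5 µM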
HIF-2a block: HIF-2a reporter inhibitors, primary screen, luminescence, 786-0 RCC cells. AID 624352, 2012. hit rate 0.72% among 360,000. 786-0 RCC cells HIF-2a reporter, luciferase luminescence, overnight. inhibition, % at 18.8 µM;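 active means inhibition of the luminescence signal of 40% or more relative to plate controls, in a single-dose primary screen at 18.75 µM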
A number is an active result; 0 = inactive; ? = inconclusive; - = not tested or not shown; ! = not active in a repeat.

SMILES	Peg3 promoter	ABHD5-PLIN5 inh	CF NFkB block	MITF TRPM1 inh	KKLEB tox	HIF-2a block
COc1ccc(C(=O)Nc2nc3ccccc3[nH]2)cc1OC	0	0	0	0	0	0
O=C(NCCc1ccc(Cl)cc1)c1cc(S(=O)(=O)N2CCCC2)ccc1F	0	0	0	-	0	0
CCCn1c(SC(C)C(=O)N2CCOCC2)nc2ccc(Br)cc2c1=O (centres undefined)	0	0	0	0	0	0
Cc1ccc(-c2nnn3c2nc(NCCc2ccc(S(N)(=O)=O)cc2)c2ccccc23)cc1	0	0	0	0	0	0
COC(=O)c1[nH]c2ccccc2c1Sc1ccccc1	0	0	0	0	0	0
CCN(CC)CCCNC(=O)c1ccc2c(Cl)c3c(nc2c1)CCCC3	61.2	0	0	0	0	0
O=C1N(c2ccccc2)C[C@@H]2C[C@@H](c3cccs3)N3CCC[C@@]123	72.9	0	0	0	0	0
O=C(OCC(=O)N1CCCC1=O)c1ccc(F)c(S(=O)(=O)N2CCOCC2)c1	0	0	0	0	0	0
CC(=O)Nc1ccc2nc(NC(=O)c3ccc([N+](=O)[O-])o3)sc2c1	0	0	81	0	0	0
NC(Cc1ccc(F)cc1)c1csc(Nc2ccc(C(F)(F)F)cn2)n1 (centres undefined)	95	0	0	-	0	0
CN(C)CCCNC(=O)C[C@H]1C[C@H](C(=O)N2CCOCC2)[C@@]2(C)c3[nH]c4cc(CCC(=O)N(C)C)ccc4c3CCN2C1=O	0	0	0	0	0	0
CC(C)CN(CC(C)C)c1ccc(/C=N/n2cnnc2)cc1[N+](=O)[O-]	0	0	0	0	0	0
COc1ccc(-c2nc(N)c(C#N)c(-c3cccnc3)c2C)cc1	0	0	0	0	0	0
CCC(C)NC(=O)N[C@@H](Cc1ccccc1)C(=O)O (some centres undefined)	0	0	0	0	-85	0
Cc1cccnc1C(c1ccc(F)cc1)N(C)C(=O)C1CCN(CCOc2ccc(Cl)cc2Cl)CC1 (centres undefined)	98	0	0	-	0	0
CN(CC(=O)Nc1cc(C(F)(F)F)ccc1-n1cncn1)Cc1ccccc1N1CCOCC1	0	0	0	0	0	0
Cc1ccc(-c2nc(C(=O)NCC3CCCO3)cc3c2[nH]c2ccccc23)cc1 (centres undefined)	68	0	0	0	0	0
COc1ccc(-c2cc(=O)c3c(O)cc(O)cc3o2)cc1	0	0	68	0	0	0
CC(=O)OCC(=O)[C@@]1(OC(C)=O)[C@@H](C)C[C@H]2[C@@H]3C[C@H](F)C4=CC(=O)C=C[C@]4(C)[C@@]3(F)[C@@H](O)C[C@@]21C	0	0	77.1	0	0	0
Cc1c(CCOC(=O)C23CC4CC(CC(C4)C2)C3)sc[n+]1CC#N	51	0	76	0	-63	0
O=C(Oc1cc(=O)oc2ccccc12)c1cccnc1Cl	0	0	0	0	0	0
CC(C)NC(=S)NNc1nc2ccccc2s1	0	0	0	0	0	0
COc1cc([N+](=O)[O-])ccc1N/C=C/C(=O)c1cccs1	0	0	0	0	-58	0
COc1cc(NC(=O)c2ccc([N+](=O)[O-])o2)ccc1NC(=O)c1cccs1	59	0	0	87	0	0
CN1CCN(C2=C(NS(=O)(=O)c3ccccc3)C(=O)c3ccccc3C2=O)CC1	0	0	0	78	0	0
SMILES	Peg3 promoter	ABHD5-PLIN5 inh	CF NFkB block	MITF TRPM1 inh	KKLEB tox	HIF-2a block
NC(=Nc1nc(-c2ccccn2)cc2ccccc12)c1ccccn1	0	0	0	64.9	0	0
CC1CC2(C)C(=CC1=O)CCC1C2C(O)CC2(C)C1CCC2(O)C(=O)CO (centres undefined)	0	0	67	0	0	0
CC(C)C[C@@H]1CC2=C(C(=O)OC(C)(C)O2)[C@H](c2ccc(Cl)cc2)O1	-	0	-	-	-	0
Cc1ccc(C(=O)NCCS(=O)(=O)N2CCN(c3ccccc3F)CC2)cc1[N+](=O)[O-]	0	0	0	0	0	0
Cc1ccc(S(=O)(=O)Nc2nc(-c3ccccc3)cs2)cc1	0	0	0	0	0	0
CCn1c(/C=C/N(C)c2ccccc2)[n+](CC)c2ccc(Cl)cc21	0	0	0	65	0	0
CN(C)c1ccc(C=Nc2ccccc2C(N)=O)cc1	63	0	0	0	0	0
CCC(C)[C@H](NC(=O)N1CC(=O)Nc2ccccc21)C(=O)N[C@H](C(=O)O)c1ccccc1 (some centres undefined)	0	0	0	0	0	0
COc1ccc(COc2ccsc2C(=O)Nc2ccc(Cl)c(Cl)c2)cc1	0	0	0	0	-66	0
C=CCC1(CC=C)CCCN1C(=O)c1cc(COc2cncc(Cl)c2)on1	0	0	0	0	0	0
Cc1n[nH]c(=S)n1/N=C/c1c(O)ccc2ccccc12	57	0	0	0	0	0
CC1CC2C3CCC4=CC(=O)CCC4(C)C3CCC2(C)C1(O)C(=O)CO (centres undefined)	0	0	53	0	0	0
O=C(NCc1ccc(F)cc1)C(c1ccccc1)c1ccccc1	0	0	0	0	0	0
O=C1CCCCC1C1(O)C(=O)Nc2ccccc21 (centres undefined)	0	0	0	-	0	0
CC(C)(C)OC(=O)NCc1ccc(CNC(=O)c2[nH]cnc2C(=O)NCC(=O)OCc2ccccc2)cc1	52	0	0	0	0	0
O=C(N=Nc1c(O)[nH]c2ccccc12)c1ccc2c(c1)OCO2	0	0	0	0	0	0
CN[C@@H]1[C@H](O)[C@H](NC)[C@H]2O[C@@]3(O)C(=O)C[C@@H](C)O[C@H]3O[C@@H]2[C@H]1O	0	0	0	0	0	0
Cc1c(NC(=O)c2ccc([N+](=O)[O-])o2)cccc1-c1nc2ncccc2o1	83.4	0	96.5	77.7	0	0
CCOC(=O)c1c(C)oc2ccc(O)c(CN(C)C)c12	0	0	0	0	0	0
CCc1cccc2c(N=O)c(O)[nH]c12	0	0	0	0	0	0

Compound activity: PubChem, several laboratories
